Results taken from ChEMBL document CHEMBL3988442, “University of Dundee, Small-Polar-MMV Screening Library” (2021).

Target: AMP-activated protein kinase, AMPK (Homo sapiens) (UniProt P54646+O43741+P54619+Q9UGJ0+Q9Y478+Q13131+Q9UGI9)
Assay: AMP-dependent Kinase enzyme assay. An in vitro enzyme assay that detects ADP turnover that is directly proportional to AMPK activity. This uses naive AMPK that is activated during the assay with MK-8722
Format: functional
Design: scale not given: direction of the effect not stated beside the values
Details: 30 µM

Compound | Percent Effect [%]
CC(C)c1ccccc1OCCNC(=O)N1CCC(CC(N)=O)CC1 | -3.47
Cc1ccc2nc(CN3CCCCC3C(=O)N3CCOCC3)cn2c1 (centres undefined) | 8.07
CN(C)C(CNC(=O)OCC(F)(F)F)c1ccsc1 (centres undefined) | -1.15
CN1CCCC(CCC(=O)NCCc2nnc(N)s2)C1 (centres undefined) | -1.67
COc1cc(F)ccc1NC(=O)NCCNC(=O)OC(C)(C)C | -6.81
COc1cccc(C)c1C(=O)N1CCc2ncnc(NCCO)c2CC1 | -1.45
CN1CCOC(CNCC(=O)NCCCc2ccccc2)C1 (centres undefined) | -10
Cc1ccc(F)c2c1N(C(=O)c1ccc(S(C)(=O)=O)cc1)CCC2 | 0.782
CCN(CC)CCNCc1cc(O)c2cc(C)ccc2n1 | 0.484
CCOCCC(=O)N1CCCC(c2cc(C(F)(F)F)[nH]n2)C1 (centres undefined) | 0.822
COc1cccc(-c2nc(CNCCc3cccnc3)cs2)c1 | -3.62
CCSc1cc(C(=O)NC(C)c2cccc(N3CCOC3=O)c2)ccn1 (centres undefined) | 7.17
COC(=O)c1ccoc1CN(C)CC(=O)NC1CC1 | -3.6
Cc1nc(N)nc(C)c1CC(=O)N1CCC2(CC1)OCCCC2O (centres undefined) | 73.8
CCN(C)Cc1cccc(CNC(=O)CSCc2ccncc2)c1 | -11.3
NC(=O)C1CCN(c2ccc(C(=O)N3CCc4ccccc43)cn2)C1 (centres undefined) | 6.03
CCC(C(=O)NC1(C(N)=O)CCCC1)n1cccn1 (centres undefined) | -1.13
Cc1nc(OCC(=O)N2CCCC2)cc(-n2cccn2)n1 | 3.39
O=C(c1nnn(-c2ccccc2)n1)N(CCO)CCO | 0.534
